Experimental data taken from PMC7819943, “Rice protein-binding microarrays: a tool to detect cis-acting elements near promoter regions in rice”.
Over roughly 39,000 sequences, “fluorescence intensity (a.u.)” has its median near 4,300; the highest 2% begin near 39,000. The list comes from a sample in which the highest values are over-represented; it also holds similar and randomly drawn sequences.

target: T1, OsSMF1 (Oryza sativa, UniProt Q6ZLB0 1-436); experiment: protein-binding microarray (RPBM); PBS, 2% BSA, 51.3 ng/ul salmon testes DNA, 50 uM zinc acetate, 200 nM TF, 25 C, 1 h; high values mean tight binding; details: protein: recombinant; tags: N-terminal polyhistidine and DsRed monomer fusion (pET32a); chain copies: 2; label: CyDye5-dUTP incorporated in the synthesized complementary strand; 3' TTTTT single-stranded linker to array surface; dsDNA, one strand shown
T1 sequence: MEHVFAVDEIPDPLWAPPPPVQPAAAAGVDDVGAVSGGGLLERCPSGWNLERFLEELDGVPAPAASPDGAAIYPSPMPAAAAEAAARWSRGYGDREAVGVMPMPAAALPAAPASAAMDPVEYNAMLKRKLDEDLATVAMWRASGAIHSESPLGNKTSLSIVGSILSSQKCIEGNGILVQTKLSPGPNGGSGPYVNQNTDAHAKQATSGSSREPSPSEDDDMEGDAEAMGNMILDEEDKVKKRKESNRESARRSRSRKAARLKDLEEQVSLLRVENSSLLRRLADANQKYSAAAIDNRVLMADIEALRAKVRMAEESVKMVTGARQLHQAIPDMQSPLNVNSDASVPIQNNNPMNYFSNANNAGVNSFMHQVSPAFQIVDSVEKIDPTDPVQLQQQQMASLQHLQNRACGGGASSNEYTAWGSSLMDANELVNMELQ
Outline: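 Transcription factors were each fused at the N-terminus to a polyhistidine tag plus DsRed and expressed in E. coli BL21-CodonPlus before Ni–NTA purification. Binding to a double-stranded custom Agilent array was carried out with 200 nM protein at 25 °C for 1 h in PBS, 2% BSA, salmon testes DNA and 50 µM zinc acetate. The binding signal is per-feature fluorescence intensity, in arbitrary units, on an Axon 4000B scanner.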

Sequence	binding signal
AGCTTGTGTACCCAGGAGATCTACATACTTCGCTACGTCACGGAGTCACCTAGTGCAG	4570 fluorescence intensity (a.u.)
TTGCAGCATCACCTGGCGAGGCGTAGCTAGGAGATGCAGACGGAGTCACCTAGTGCAG	40100 fluorescence intensity (a.u.)
AAAATTATTAACTTCTTGTTTCGATCACCCTAATAAATAGCGGAGTCACCTAGTGCAG	41000 fluorescence intensity (a.u.)
AATATGGATTATTACCAAGAATTTATCCGTTGTTTTGCTACGGAGTCACCTAGTGCAG	40700 fluorescence intensity (a.u.)
ATGATTTATTATGTTCTGCCCTTCTTTGTTGTGACAAAGTCGGAGTCACCTAGTGCAG	3900 fluorescence intensity (a.u.)
GGGAGGTGTGGTGATCGATCGCCATGCGCGGATTTTCTAACGGAGTCACCTAGTGCAG	5590 fluorescence intensity (a.u.)
AGCTAAAATAAACTTTACCAAATTTTGGCAATGCCAAAATCGGAGTCACCTAGTGCAG	51800 fluorescence intensity (a.u.)
AAACGCCAACGCCATACTCCACCTGACCTCACACTCGCACCGGAGTCACCTAGTGCAG	3290 fluorescence intensity (a.u.)
AGTATATCCTAAAGCGACACTTTACAGTCTCAAGGACATCCGGAGTCACCTAGTGCAG	11200 fluorescence intensity (a.u.)
AGCATTTCCATCCACCACACGCGTACGTCCCCGTCACGCGCGGAGTCACCTAGTGCAG	7440 fluorescence intensity (a.u.)
TCGATTCATTCGTTCCTTGGGTCGTGTCAGCATGGCCCATCGGAGTCACCTAGTGCAG	11100 fluorescence intensity (a.u.)
ACTAGTTTACAACCACACCAACATGTAGGCATGAACATGGCGGAGTCACCTAGTGCAG	22900 fluorescence intensity (a.u.)
GAAATCTAATTTTATCCACGAGACTATAGTGAGCCTACTCCGGAGTCACCTAGTGCAG	39700 fluorescence intensity (a.u.)
TTCTGTAACATAGGCTAACGTCAACGTGGCATTCATTTTGCGGAGTCACCTAGTGCAG	13200 fluorescence intensity (a.u.)
TTAAATGAATCATTTTGTTCCTATTTCTAAAATAAACTATCGGAGTCACCTAGTGCAG	3380 fluorescence intensity (a.u.)
CTTAGCCGGCTATACGCGGCTACGTTGGCTGACTTGGTAGCGGAGTCACCTAGTGCAG	4170 fluorescence intensity (a.u.)
CCACCCACGGAGCCAGCTCACTACCACCGTTTGTCGCCTCCGGAGTCACCTAGTGCAG	4360 fluorescence intensity (a.u.)
ACTAGGATGTCACAACAGCCAAACCATCCATATACTGCCACGGAGTCACCTAGTGCAG	3170 fluorescence intensity (a.u.)
GTTGTCAAATGAGTCAATTAGATATTTCCAACCCACACTACGGAGTCACCTAGTGCAG	4900 fluorescence intensity (a.u.)
TTGCATCAGGCCCTCTTCAATGATTTAAACAAACAATGGACGGAGTCACCTAGTGCAG	52300 fluorescence intensity (a.u.)
CGAGTTTAGAATCCACACCATGATTACATGTAAACAACGTCGGAGTCACCTAGTGCAG	44700 fluorescence intensity (a.u.)

Sequence	binding signal
TACTTAGTAGCTAGGAGCTATATTGGTTGGAAAGGAGCGCCGGAGTCACCTAGTGCAG	51200 fluorescence intensity (a.u.)
TCAATGATATTTATGTGTGTGACATGTATGTCGAGTTCGTCGGAGTCACCTAGTGCAG	4360 fluorescence intensity (a.u.)
ATGGGGAATCTGGCACCTTTGGCTACTGGTGATTCAGTGTCGGAGTCACCTAGTGCAG	3510 fluorescence intensity (a.u.)
CTAGCTACTTCTATCCTCCACCTCCTAAATGATCGATTTGCGGAGTCACCTAGTGCAG	3740 fluorescence intensity (a.u.)
CGAAATAAGTAATTTACAGGGCTTTCTCTCTCTCGCTCACCGGAGTCACCTAGTGCAG	64400 fluorescence intensity (a.u.)
CGGCCGCGACACGCACACGCCCACCCCACGCCCGCCGCGCCGGAGTCACCTAGTGCAG	3140 fluorescence intensity (a.u.)
ACCACACCATCGAACATGGTGTAGCTCACGGTAGTCCCAACGGAGTCACCTAGTGCAG	41000 fluorescence intensity (a.u.)
ACACGTGGGACCCACGTGGGTCCCATGCTGACTCAGCTGCCGGAGTCACCTAGTGCAG	28100 fluorescence intensity (a.u.)
TTGCCGTATCGGCTCGCCTGAAAGCGTGTCATTAGCATGACGGAGTCACCTAGTGCAG	3950 fluorescence intensity (a.u.)
GCGTGGCCACATCAGCCTCCTCTCTCCCTTCCTCATCTCTCGGAGTCACCTAGTGCAG	14700 fluorescence intensity (a.u.)
GGTGATTGCATTTGCTGATGTCAGGTATGCCTATTATATTCGGAGTCACCTAGTGCAG	14700 fluorescence intensity (a.u.)
AAACCATTCGCCCGATTTGATCCACATCACCACTTTGGTTCGGAGTCACCTAGTGCAG	10400 fluorescence intensity (a.u.)
GCAATCCCACGTTATCCATCACCCCACCGGGGAAGCCCAACGGAGTCACCTAGTGCAG	3310 fluorescence intensity (a.u.)
GTGTTTTGACGCATGCATGCCGTTGGTCATCAGTTAATCACGGAGTCACCTAGTGCAG	3480 fluorescence intensity (a.u.)
TGCAGGGGCGCAGCACGGGAGGGTGCTTGACGCATACAAGCGGAGTCACCTAGTGCAG	4030 fluorescence intensity (a.u.)
GGCAAACCAGTAACTAGAAACCACGTTATTCAAAAGCATTCGGAGTCACCTAGTGCAG	3940 fluorescence intensity (a.u.)
TAAAACAAGTCATAATAAAATAAATAGTAATTAAAATTCTCGGAGTCACCTAGTGCAG	29200 fluorescence intensity (a.u.)
TTGGATGACACAACAACATGTAAGGTTAGAAACGATATGTCGGAGTCACCTAGTGCAG	3990 fluorescence intensity (a.u.)
ATATTCCACCAAGCAAAAGCCACATCATGCTGTGCTGTGCCGGAGTCACCTAGTGCAG	6050 fluorescence intensity (a.u.)
TGAGAGGTCTACATCATTACATGTCAAGACAAGACTACCACGGAGTCACCTAGTGCAG	4540 fluorescence intensity (a.u.)
TAAACAGGGCCCTACTGTCATCACGTCGATGTTGAGTTTACGGAGTCACCTAGTGCAG	4070 fluorescence intensity (a.u.)
